Screens deposited in PubChem BioAssay by The Scripps Research Institute Molecular Screening Center.
The list is not random: actives were taken first. Their share in the collection is about 2.9%.
PAFAH1B3 FP inh: blocks human PAF acetylhydrolase 1B catalytic subunit 3. inhibition, % at 3.39 µM. AID 492972. Q15102. 0.28% of 340,000 active. recombinant PAFAH1B3, FP-rhodamine probe, fluorescence polarization;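 active = inhibition above the screen-wide average of all tested compounds plus 3 SD, cut at about 25% in these data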;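 note: 0% = enzyme with DMSO only and 100% = wells lacking PAFAH1B3 protein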
pPAFAH inh: inhibitors of human plasma PAF acetylhydrolase (pPAFAH); Q13093; recombinant pPAFAH, FP-rhodamine probe fluorescence polarization; inhibition, % at 3.39 µM; 1.5% of 330,000 active; AID 463082;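 active = inhibition above the mean inhibition across the screen plus 3 SD, cut at about 25% in these data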;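 note: inhibitors block binding of the rhodamine activity-based probe so polarization drops; 0% = enzyme with DMSO and 100% = wells lacking pPAFAH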
Fam108B counter: counter-screen for RBBP9 inhibitors: inhibitors of mouse Fam108B. recombinant Fam108B, FP-Rh probe fluorescence polarization. inhibition, % at 9.51 µM. 0.33% of 300,000 active;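 active = inhibition above the screen mean inhibition plus 3 SD, computed separately per campaign, cut at about 18% in these data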;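 note: inhibitors lower polarization as less probe binds the enzyme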
PAFAH1B2 FP inh: PAFAH1B2 (human) inhibition | AID 492953 | recombinant PAFAH1B2, FP-rhodamine activity probe, fluorescence polarization | inhibition, % at 3.39 µM | P68402 | 1.2% of 340,000 active;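 active = inhibition above the mean of all tested compounds plus 3 SD, cut at about 24% in these data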;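 note: 0% = enzyme with DMSO and 100% = wells lacking PAFAH1B2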
Target sequence (P68402 whole entry, looked up): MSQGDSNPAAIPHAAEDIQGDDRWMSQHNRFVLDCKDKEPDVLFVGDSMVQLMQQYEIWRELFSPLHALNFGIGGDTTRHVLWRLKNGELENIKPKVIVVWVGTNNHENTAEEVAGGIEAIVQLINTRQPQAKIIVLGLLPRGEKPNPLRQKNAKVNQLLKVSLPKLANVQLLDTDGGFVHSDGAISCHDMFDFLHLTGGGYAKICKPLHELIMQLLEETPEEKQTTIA
PAFAH2 inh: inhibitors of human PAFAH2. Q99487. inhibition, % at 3.39 µM. recombinant PAFAH2, FP-rhodamine activity probe, fluorescence polarization. AID 492956. 0.99% of 340,000 active;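 active = inhibition above the mean over all tested compounds plus 3 SD, cut at about 30% in these data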;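 note: inhibitors block probe labeling of enzyme so polarization drops; 0% = enzyme with DMSO and 100% = wells lacking PAFAH2 protein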
PME-1 inh: PME-1 (human) inhibition; Q9Y570; 0.53% of 320,000 active; inhibition, % at 5.9 µM; recombinant PME-1, FP-Rh probe fluorescence polarization;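 active = inhibition above the campaign mean of all compounds plus 3 SD, cut at about 26% in these data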;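 note: competitive labeling of PME-1 active site by serine hydrolase directed probe; 0% = PME-1 with DMSO and 100% = wells lacking PME-1 enzyme; inhibitors block probe labeling so polarization falls and inhibition rises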
Target sequence (Q9Y570 whole entry, looked up): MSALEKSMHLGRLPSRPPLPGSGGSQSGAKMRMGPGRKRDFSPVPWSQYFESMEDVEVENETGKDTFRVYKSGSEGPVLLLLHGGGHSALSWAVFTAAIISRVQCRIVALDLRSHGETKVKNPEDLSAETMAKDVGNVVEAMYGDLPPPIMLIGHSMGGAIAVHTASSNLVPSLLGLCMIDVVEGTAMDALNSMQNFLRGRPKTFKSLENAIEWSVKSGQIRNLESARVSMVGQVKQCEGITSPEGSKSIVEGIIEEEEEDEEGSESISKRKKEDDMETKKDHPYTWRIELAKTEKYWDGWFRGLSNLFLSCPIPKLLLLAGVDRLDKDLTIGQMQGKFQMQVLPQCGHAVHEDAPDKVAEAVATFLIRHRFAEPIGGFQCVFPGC
An asterisk follows results filed as active; nt = not tested or not shown.

SMILES | PAFAH1B3 FP inh | pPAFAH inh | Fam108B counter | PAFAH1B2 FP inh | PAFAH2 inh | PME-1 inh
O=C(N/N=C/c1ccc([N+](=O)[O-])o1)c1cc2ccccc2o1 | 11 | 30* | -1 | 7 | 2 | 7
N#CCC(=O)Nc1sc2c(c1C(N)=O)CCCC2 | 3 | 33* | -2 | 0 | -4 | 3
Cc1ccc(C(=O)N/N=C/c2c(O)ccc3ccccc23)cn1 | 25 | 31* | 13 | 19 | 7 | 17
CS(=O)(=O)Nc1ccc(Br)cc1C(=O)c1ccccc1 | 5 | 4 | 7 | 9 | 2 | 3
CCOc1ccc(NS(=O)(=O)c2ccc(C(=O)N3CCN(c4ncccn4)CC3)cc2)cc1 | 9 | 27* | -1 | 4 | -6 | 1
CN(C)C(=O)CCc1ccc2c3c([nH]c2c1)[C@]1(CCC2CCCC2)[C@@H](C(=O)N2CCOCC2)C[C@H](CC(=O)NCC24CC5CC(CC(C5)C2)C4)C(=O)N1CC3 | 8 | 8 | nt | 2 | 2 | nt
CCOC(=O)C1CCC(CNCc2ccccc2C)CC1 (stereo not given) | 4 | 2 | 1 | 4 | -3 | 1
Cc1[nH]n(-c2ccccc2)c(=O)c1C(C[N+](=O)[O-])c1ccc(Br)cc1 (stereo not given) | 23 | 5 | 3 | 35* | 7 | 1
CN(C(=O)COC(=O)c1ccc(Cl)c(S(=O)(=O)NCc2ccccc2)c1)C1CCS(=O)(=O)C1 (stereo not given) | 1 | nt | nt | 34* | 5 | nt
COc1ccc(OC)c(NC(=O)CN2C(=O)NC(C)(c3ccc4c(c3)OCCO4)C2=O)c1 (stereo not given) | 7 | 3 | nt | 5 | 3 | -4
Cc1c2cnn(CC(=O)Nc3c(F)c(F)cc(F)c3F)c(=O)c2c(C)n1Cc1ccccc1F | -6 | 27* | -17 | -3 | 21 | -16
O=C(CN1C(=O)/C(=C/c2ccco2)SC1=S)Nc1ccc(O)c(C(=O)O)c1 | 19 | 33* | 11 | 4 | 14 | -32
c1ccc(CSc2nnc3c(n2)OC(c2ccco2)Nc2ccccc2-3)cc1 (stereo not given) | 0 | 26* | 5 | 6 | 23 | -1
CCN(CC)S(=O)(=O)c1ccc(Cl)c(NC(=O)COC(=O)/C=C/c2cc(OC)c(OC)c(OC)c2)c1 | 3 | 10 | -9 | -1 | 13 | -6
Cc1ccc(-c2nc(C=Nc3ccc(O)cc3)c(O)o2)cc1 | 13 | nt | nt | 5 | 19 | nt
CN(C)c1ccc(NC(=O)Nc2ccc3snnc3c2)cc1 | 5 | 4 | 9 | 7 | 6 | 32*
O=S(=O)(c1ccc(Br)cc1)N1CCC2(CC1)OCCO2 | 7 | -2 | 0 | 27* | 8 | 2
O=C(Cn1c(=O)oc2ccccc21)Nc1ccc(Br)cc1 | 8 | -5 | 0 | -1 | -2 | 3
CCN(CC)C(=O)COC(=O)c1ccc(C)c(NC(=O)c2ccco2)c1 | 6 | 4 | -3 | 10 | 3 | -1
O=C1NC[C@H](c2ccccc2)OC(=O)[C@H](Cc2ccc(F)cc2)CC/C=C/C[C@@H]1CC(=O)N(CCO)Cc1ccccc1 | 11 | -2 | nt | 0 | -4 | nt
COc1cc(-c2oc3cc(O)cc(O)c3c(=O)c2O[C@@H]2O[C@H](COC3O[C@@H](C)[C@H](O)[C@@H](O)[C@H]3O)[C@@H](O)[C@H](O)[C@H]2O)ccc1O (stereo not given in full) | 6 | -4 | nt | 4 | -8 | nt
COc1cc(/C=C/C(=O)NCC2CCCCC2)cc(OC)c1OC | 4 | 5 | -2 | 2 | 4 | 3
O=C(O)c1cc(-n2nnnc2SCc2ccc([N+](=O)[O-])cc2)ccc1Cl | 4 | 7 | 1 | 26* | 4 | 5
CCN1CCN(c2oc(-c3ccccc3)nc2S(=O)(=O)c2ccc(C)cc2)CC1 | 6 | nt | nt | 2 | 5 | nt
N#C/C(=C\c1cccnc1)C(=O)Nc1ccccc1[N+](=O)[O-] | 11 | 26* | 5 | 13 | -3 | 3
SMILES | PAFAH1B3 FP inh | pPAFAH inh | Fam108B counter | PAFAH1B2 FP inh | PAFAH2 inh | PME-1 inh
COc1ccc(OC)c(-n2c(=S)[nH]c3cc(C(=O)N4CCN(c5ccccc5)CC4)ccc3c2=O)c1 | -2 | 6 | 0 | 1 | 3 | -2
COCCNC(=O)c1cccc(S(=O)(=O)N2CC3(C)CC2CC(C)(C)C3)c1 (stereo not given) | 7 | 1 | 0 | 9 | -1 | 0
Cc1ccc(OCCCN2CCOCC2)cc1 | 7 | 6 | -2 | -7 | -2 | -3
O=C(COC(=O)c1cc(-c2ccco2)nc2ccccc12)NCc1ccc2c(c1)OCO2 | 6 | 26* | -5 | 0 | 2 | 4
Cc1ccc(C(=O)OCC(=O)c2ccc(CC(=O)N3CCOCC3)s2)cc1C | 3 | 27* | nt | 2 | 11 | 2
O=C(C[n+]1cnn(CC(=O)c2ccc(Cl)cc2Cl)c1)c1ccc([N+](=O)[O-])cc1 | 7 | 25* | 4 | -2 | -6 | 9
Nc1ccc2oc(-c3ccccc3Cl)cc(=O)c2c1O | 6 | 28* | -1 | 8 | 4 | 9
O=S(=O)(NCC(c1ccc2c(c1)OCO2)N1CCOCC1)c1ccc(F)cc1 (stereo not given) | 1 | 5 | 7 | 3 | -2 | -6
CS(=O)(=O)N1N=C(c2ccccc2)CC1c1ccc2c(c1)OCO2 (stereo not given) | -10 | -22 | -7 | -18 | -90 | 28*
COCCCn1c(SCC(=O)NC2CCCC2)nnc1-c1ccncc1 | 9 | 1 | -1 | 2 | 6 | -4
COc1cc(NS(=O)(=O)c2ccc(NC(=O)Cc3ccccc3)cc2)nc(OC)n1 | 17 | 9 | 2 | 9 | 10 | 4
Cc1ccc(NC(=O)CCN2CCOCC2)cc1C | 2 | nt | nt | -3 | -3 | nt
CC(=O)c1sc(NC(=O)CCS(=O)(=O)c2ccc(Cl)cc2)nc1C | 9 | -3 | -4 | 6 | -8 | -5
Cc1cnc(C(=O)OCC(=O)Nc2ccc(C)c(S(=O)(=O)N(C)C)c2)cn1 | 8 | -3 | -2 | -1 | 5 | -3
COc1ccc(NC(=O)[C@H](C)NC(=O)C2CCN(S(=O)(=O)c3ccc(C)cc3)CC2)cc1OC | 3 | -7 | -7 | 6 | -2 | 2
NC(=O)CSc1nc2c(c(=O)n1-c1ccccc1)C1(CCCCC1)Cc1ccccc1-2 | 4 | 3 | 2 | 4 | -3 | 6
Cc1ccc(NS(=O)(=O)c2ccc(N/N=C/c3ccncc3)c([N+](=O)[O-])c2)c(C)c1 | -6 | 24 | -2 | -2 | 7 | -5
CC1(C)Oc2ccccc2OC1(O)c1ccc2ccccc2n1 (stereo not given) | 9 | 0 | -2 | 0 | 5 | 0
CCOc1ccc2c(c1)c(C(C)=O)c(C)n2-c1ccccc1 | 3 | 26* | -1 | 0 | -7 | -5
Nc1cc2cccnc2cc1Cl | 37* | nt | nt | 21 | 44* | nt
Cc1ccc(C(=O)Nc2scc(-c3ccccc3)c2C(=O)O)cc1 | 14 | -17 | 3 | 6 | -8 | -7
O=C(c1cccc(S(=O)(=O)Nc2ccc(F)cc2)c1)N1CCOCC1 | -3 | 29* | nt | -2 | 9 | 3
